Experimental data taken from the supplement of paper PMC9262897, “Low-cost anti-mycobacterial drug discovery using engineered E. coli” (Nature Communications, 2022).
Where a name gives a salt, the structure may show the parent alone. ± gives the standard deviation of the averaged measurements.

Legend:
Test in all cases: growth (OD600 after 10 h); higher = more growth (less inhibition)
[1] = test system: E. coli TESEC Alr+ wild-type control; conditions: compound 0.1 mM; raw OD600 reference: median of DMSO wells 0.241, cell-free background 0.041
Protocol: (§1)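 TESEC Mtb Alr E. coli, or the Alr+ wild-type control, in 384-well plates with Prestwick library compounds at 0.1 mM and 1% DMSO, across arabinose induction levels of 1E3 to 1E7 nM. Growth is read as OD600 after 10 h at 37 °C in triplicate biological replicates.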

E. coli TESEC Mtb Alr [2] = conditions: compound 0.1 mM
Protocol: as §1

E. coli TESEC Mtb Asd = conditions: compound 0.1 mM
Protocol: (§2)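 TESEC E. coli strains in which the native enzyme is deleted and replaced by arabinose-inducible Mtb Asd, DapB, CysH or TrpD, each grown in its selective medium. Strains were screened against the Prestwick library at 0.1 mM and 1% DMSO in 384-well format at low and high arabinose induction. Growth is read as OD600 after 10 h in triplicate.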

E. coli TESEC Mtb DapB = conditions: compound 0.1 mM
Protocol: as §2

[3] = test system: E. coli TESEC Alr+ wild-type control; conditions: compound 0.1 mM; raw OD600 reference: median of DMSO wells 0.49, cell-free background 0.052
Protocol: (§3)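 TESEC Mtb Alr E. coli (ΔaraC ΔtolC ΔentC Δalr ΔdadX, arabinose-inducible Mtb Alr) or the Alr+ wild-type control strain, grown in defined M9-fructose medium without D-alanine in 96-well plates with Prestwick library compounds at 0.1 mM and 1% DMSO. Low Alr induction is 0.1 µM arabinose and high induction is 10 mM arabinose.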

E. coli TESEC Mtb Alr [4] = conditions: compound 0.1 mM; remark: listed apart in the source
Protocol: as §3

[5] = arabinose 1000 nM, raw OD600 reference: median of DMSO wells 0.294, cell-free background 0.041
[6] = arabinose 10000 nM, raw OD600 reference: median of DMSO wells 0.264, cell-free background 0.041
[7] = arabinose 100000 nM, raw OD600 reference: median of DMSO wells 0.201, cell-free background 0.041
[8] = arabinose 1000000 nM, raw OD600 reference: median of DMSO wells 0.193, cell-free background 0.041
[9] = arabinose 10000000 nM, raw OD600 reference: median of DMSO wells 0.146, cell-free background 0.041
[10] = arabinose induction (level): High, raw OD600 reference: median of DMSO wells 0.331, cell-free background 0.041
[11] = arabinose induction (level): Low, raw OD600 reference: median of DMSO wells 0.417, cell-free background 0.041
[12] = arabinose induction (level): High, raw OD600 reference: median of DMSO wells […], cell-free background 0.041
[13] = arabinose induction (level): Low, raw OD600 reference: median of DMSO wells 0.227, cell-free background 0.041
[14] = arabinose 100 nM, raw OD600 reference: median of DMSO wells 0.413, cell-free background 0.052
[15] = arabinose 10000000 nM, raw OD600 reference: median of DMSO wells […], cell-free background 0.052

| Structure (SMILES) | growth [1] | growth (E. coli TESEC Mtb Alr [2]; [5]) | growth (E. coli TESEC Mtb Alr [2]; [6]) | growth (E. coli TESEC Mtb Alr [2]; [7]) | growth (E. coli TESEC Mtb Alr [2]; [8]) | growth (E. coli TESEC Mtb Alr [2]; [9]) | growth (E. coli TESEC Mtb Asd; [10]) | growth (E. coli TESEC Mtb Asd; [11]) | growth (E. coli TESEC Mtb DapB; [12]) | growth (E. coli TESEC Mtb DapB; [13]) | growth [3] | growth (E. coli TESEC Mtb Alr [4]; [14]) | growth (E. coli TESEC Mtb Alr [4]; [15]) |
| --- | --- | --- | --- | --- | --- | --- | --- | --- | --- | --- | --- | --- | --- |
| CNNCc1ccc(C(=O)NC(C)C)cc1 [Procarbazine hydrochloride] | 0.251 ± 0.0067 | 0.304 ± 0.012 | 0.282 ± 0.0077 | 0.217 ± 0.028 | 0.177 ± 0.019 | 0.151 ± 0.0024 | 0.359 ± 0.043 | 0.476 ± 0.083 | 0.2 ± 0.017 | 0.27 ± 0.022 | 0.454 ± 0.01 | 0.4235 ± 0.0022 | 0.312 ± 0.02 |
| Cc1cc(C(=O)NNCc2ccccc2)no1 [Isocarboxazid] | 0.253 ± 0.0036 | 0.319 ± 0.014 | 0.28 ± 0.0081 | 0.234 ± 0.0096 | 0.198 ± 0.0079 | 0.158 ± 0.0025 | 0.492 ± 0.0092 | 0.441 ± 0.039 | 0.211 ± 0.023 | 0.239 ± 0.035 | 0.463 ± 0.036 | 0.402 ± 0.014 | 0.362 ± 0.013 |
| CC=CC(=O)N(CC)c1ccccc1C [Crotamiton] | 0.242 ± 0.01 | 0.329 ± 0.028 | 0.269 ± 0.014 | 0.236 ± 0.014 | 0.181 ± 0.0031 | 0.158 ± 0.017 | 0.473 ± 0.015 | 0.467 ± 0.02 | 0.236 ± 0.053 | 0.235 ± 0.03 | 0.489 ± 0.022 | 0.4 ± 0.02 | 0.32 ± 0.0055 |
| CNCC[C@@H](Oc1cccc2ccccc12)c1cccs1 [(R)-Duloxetine hydrochloride] | 0.11 ± 0.038 | 0.0692 ± 0.004 | 0.04907 ± 0.00032 | 0.0556 ± 0.002 | 0.0447 ± 0.0038 | 0.0466 ± 0.0019 | 0.106 ± 0.066 | 0.0934 ± 0.04 | 0.0757 ± 0.0014 | 0.0799 ± 0.007 | 0.503 ± 0.049 | 0.4098 ± 0.0032 | 0.272 ± 0.011 |
| Nc1c2ccccc2nc2ccccc12 [Aminacrine] | 0.0412 ± 0.0015 | 0.0397 ± 0.00091 | 0.0408 ± 0.0025 | 0.043 ± 0.0015 | 0.0398 ± 0.0011 | 0.0406 ± 0.00096 | 0.0581 ± 0.016 | 0.0513 ± 0.004 | 0.0484 ± 0.00044 | 0.0506 ± 0.005 | 0.0507 ± 0.00067 | 0.15 ± 0.062 | 0.0885 ± 0.027 |
| COc1ccc(/C=C/C(=O)Nc2ccccc2C(=O)O)cc1OC [Tranilast] | 0.171 ± 0.0022 | 0.245 ± 0.0071 | 0.27 ± 0.0085 | 0.134 ± 0.011 | 0.104 ± 0.002 | 0.126 ± 0.0016 | 0.218 ± 0.032 | 0.279 ± 0.082 | 0.204 ± 0.035 | 0.178 ± 0.011 | 0.452 ± 0.0089 | 0.308 ± 0.12 | 0.15 ± 0.012 |
| C[C@]12CC[C@@H]3c4ccc(O)cc4CC[C@H]3[C@@H]1CC[C@@H]2O [Estradiol-17 beta] | 0.125 ± 0.012 | 0.118 ± 0.052 | 0.214 ± 0.0069 | 0.157 ± 0.011 | 0.129 ± 0.0023 | 0.141 ± 0.0021 | 0.199 ± 0.0073 | 0.22 ± 0.0098 | 0.196 ± 0.0064 | 0.204 ± 0.012 | 0.43 ± 0.017 | 0.399 ± 0.012 | 0.218 ± 0.0046 |
| CC(C)NCC(O)c1ccc2ccccc2c1 (stereo not drawn) [Pronethalol hydrochloride] | 0.245 ± 0.013 | 0.305 ± 0.0032 | 0.2658 ± 0.0016 | 0.207 ± 0.023 | 0.187 ± 0.0061 | 0.142 ± 0.0032 | 0.247 ± 0.045 | 0.431 ± 0.085 | 0.194 ± 0.015 | 0.225 ± 0.03 | 0.473 ± 0.048 | 0.403 ± 0.012 | 0.351 ± 0.017 |
| COc1ccccc1N1CCN(CC(O)COc2cccc3ccccc23)CC1 (stereo not drawn) [Naftopidil dihydrochloride] | 0.0455 ± 0.00068 | 0.0439 ± 0.0023 | 0.0416 ± 0.00044 | 0.0537 ± 0.0089 | 0.0425 ± 0.001 | 0.0492 ± 0.0015 | 0.0476 ± 0.00036 | 0.0516 ± 0.0046 | 0.0582 ± 0.0019 | 0.0626 ± 0.0085 | 0.0532 ± 0.0005 | 0.4077 ± 0.0026 | 0.0524 ± 0.0021 |
| C1CCC(C(CC2CCCCN2)C2CCCCC2)CC1 (stereo not drawn) [Perhexiline maleate] | 0.0393 ± 0.0002 | 0.0389 ± 0.00046 | 0.03913 ± 0.00021 | 0.0407 ± 0.00064 | 0.03897 ± 0.00023 | 0.0389 ± 0.0004 | 0.04767 ± 0.00047 | 0.048 ± 0.0016 | 0.0462 ± 0.0004 | 0.0474 ± 0.002 | 0.0486 ± 0.00055 | 0.168 ± 0.18 | 0.0522 ± 0.0012 |
| CN(C)CCC(c1ccc(Cl)cc1)c1ccccn1 (stereo not drawn) [Chlorpheniramine maleate] | 0.22 ± 0.0024 | 0.264 ± 0.022 | 0.259 ± 0.0028 | 0.18 ± 0.018 | 0.162 ± 0.0019 | 0.135 ± 0.0055 | 0.291 ± 0.091 | 0.399 ± 0.061 | 0.187 ± 0.012 | 0.23 ± 0.0095 | 0.466 ± 0.037 | 0.4277 ± 0.0018 | 0.325 ± 0.01 |
| O=S(=O)(O)c1cc(O)ccc1O [Ethamsylate] | 0.252 ± 0.0066 | 0.311 ± 0.0039 | 0.258 ± 0.0087 | 0.206 ± 0.018 | 0.182 ± 0.0086 | 0.13 ± 0.0042 | 0.211 ± 0.034 | 0.391 ± 0.0046 | 0.191 ± 0.013 | 0.244 ± 0.025 | 0.525 ± 0.079 | 0.41 ± 0.015 | 0.344 ± 0.022 |
| CN(Cc1cc(Br)cc(Br)c1N)C1CCCCC1 [Bromhexine hydrochloride] | 0.0422 ± 0.0023 | 0.0459 ± 0.0083 | 0.04107 ± 0.00031 | 0.0454 ± 0.0014 | 0.0423 ± 0.00059 | 0.0454 ± 0.00098 | 0.194 ± 0.028 | 0.0472 ± 0.0019 | 0.04827 ± 0.00047 | 0.0644 ± 0.0038 | 0.0641 ± 0.0033 | 0.0619 ± 0.0019 | 0.0553 ± 0.0034 |
| O=C(O)/C=C/c1ccc(Cn2ccnc2)cc1 [Ozagrel hydrochloride] | 0.229 ± 0.006 | 0.268 ± 0.019 | 0.263 ± 0.0041 | 0.197 ± 0.025 | 0.179 ± 0.0082 | 0.143 ± 0.0023 | 0.248 ± 0.03 | 0.422 ± 0.035 | 0.176 ± 0.0061 | 0.207 ± 0.023 | 0.482 ± 0.076 | 0.397 ± 0.017 | 0.372 ± 0.014 |
| Cc1scc2c1N(C(=O)CN1CCN(C)CC1)c1ccccc1NC2=O [Telenzepine dihydrochloride] | 0.242 ± 0.0054 | 0.309 ± 0.0066 | 0.241 ± 0.0053 | 0.208 ± 0.012 | 0.162 ± 0.0049 | 0.153 ± 0.0031 | 0.321 ± 0.083 | 0.442 ± 0.025 | 0.1919 ± 0.0014 | 0.264 ± 0.071 | 0.545 ± 0.024 | 0.407 ± 0.011 | 0.338 ± 0.0097 |
| CNCCCC12CCC(c3ccccc31)c1ccccc12 [Maprotiline hydrochloride] | 0.269 ± 0.0086 | 0.256 ± 0.016 | 0.276 ± 0.0088 | 0.246 ± 0.032 | 0.134 ± 0.0037 | 0.169 ± 0.0019 | 0.197 ± 0.0097 | 0.164 ± 0.016 | 0.1849 ± 0.0011 | 0.211 ± 0.011 | 0.589 ± 0.072 | 0.41 ± 0.0086 | 0.28 ± 0.013 |
